# Experimental data: the supplement of paper PMC10849652
# The full data set covers some 7,900 targets. This sample favours those with a hit. About 0.6% of all pairs of compound and target were hits. Values without a mark were called inactive.
# Key:
# Assay in all cases: log2 fold change, soluble protein after heating vs DMSO (PISA); higher = thermal stabilisation; K562 cells, 10 uM, 30 min; active = over 0.2 and 3.5 SD of the protein, either way, in both replicates (recomputed)
# [1] = compound: CC1=C(C=C(C=C1)NC(=O)C2=CC(=CC=C2)C(C)(C)C#N)NC3=CC4=C(C=C3)N=CN(C4=O)C
# In short: (§1)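 Soluble protein was defined as the supernatant after 21,000xg for 90 min. It came from K562 cells at 2×10^6 cells/mL given 10 μM compound for 30 min, heated in aliquots for 3 min across 48°C-58°C, pooled, and extracted in PBS with 0.5% NP-40 at 4°C, and was quantified by TMTpro 16plex LC-MS/MS with equalised channel sums. Thermal stability against control samples, from duplicates, is reported as log2 fold change.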
# [2] = compound: CC1=C(C=C(C=C1)NC(=O)C2=CC(=CC=C2)N(C)C)NC(=O)C3=CC=C(C=C3)O
# In short: as §1
# [3] = compound: CC1=CC=C(C=C1)SC2=C3C=C(SC3=CN=C2)C(=O)N
# In short: as §1
# [4] = compound: CC1=NC(=CC=C1)C2=C(N=C(N2)C(C)(C)C)C3=CC4=NC=CN=C4C=C3
# In short: as §1
# Nexturastat A = compound: CCCCN(Cc1ccc(C(=O)NO)cc1)C(=O)Nc1ccccc1 [Nexturastat A]
# In short: as §1
# vemurafenib = compound: CCCS(=O)(=O)Nc1ccc(F)c(C(=O)c2c[nH]c3ncc(-c4ccc(Cl)cc4)cc23)c1F [vemurafenib]
# In short: as §1
# [5] = compound: CCCS(=O)(=O)Nc1ccc(F)c(C(=O)c2c[nH]c3ncc(Cl)cc23)c1F
# In short: as §1
# [6] = compound: CCCc1cc(C)[nH]c(=O)c1CNC(=O)c1cc(-c2ccnc(N3CCN(C)CC3)c2)cc2c1cnn2C(C)C
# In short: as §1
# givinostat = compound: CCN(CC)Cc1ccc2cc(COC(=O)Nc3ccc(C(=O)NO)cc3)ccc2c1 [givinostat]
# In short: as §1
# barasertib = compound: CCN(CCCOc1ccc2c(Nc3cc(CC(=O)Nc4cccc(F)c4)[nH]n3)ncnc2c1)CCOP(=O)(O)O [barasertib]
# In short: as §1
# [7] = compound: CC[C@@H]1C(=O)N(C)c2cnc(Nc3ccc(C(=O)NC4CCN(C)CC4)cc3OC)nc2N1C1CCCC1
# In short: as §1
# volasertib = compound: CC[C@@H]1C(=O)N(C)c2cnc(Nc3ccc(C(=O)N[C@H]4CC[C@H](N5CCN(CC6CC6)CC5)CC4)cc3OC)nc2N1C(C)C [volasertib]
# In short: as §1
# [8] = compound: CC[C@H](C)N1C=C(C2=C(C=C(C=C21)C3=CN=C(C=C3)N4CCNCC4)C(=O)NCC5=C(C=C(NC5=O)C)C)C
# In short: as §1
# epoxomicin = compound: CC[C@H](C)[C@@H](C(=O)N[C@@H]([C@@H](C)O)C(=O)N[C@@H](CC(C)C)C(=O)[C@]1(CO1)C)NC(=O)[C@H]([C@@H](C)CC)N(C)C(=O)C [epoxomicin]
# In short: as §1
# [9] = compound: CCn1c(C(=O)N(C2CC2)C2CC2)cc2c3c(ncn3C)c(Nc3cc(C)n(C)n3)nc21
# In short: as §1
# [10] = compound: CCn1cc(-c2ccnc3[nH]c(-c4cccc(CN(C)C)c4)cc23)c(-c2ccc(NC(=O)N(C)C)cc2)n1
# In short: as §1
# [11] = compound: CN(C)CC(=O)Nc1ccc2[nH]c(=O)c3ccccc3c2c1
# In short: as §1
# rosiglitazone = compound: CN(CCOC1=CC=C(C=C1)C[C@H]2C(=O)NC(=O)S2)C3=CC=CC=N3 (racemic) [rosiglitazone]
# In short: as §1
# [12] = compound: CN1C2=C(C3=C1C(=O)N(N=C3)CC4=CC(=CC=C4)N)SC(=C2)S(=O)C
# In short: as §1
# [13] = compound: CN1CCC(CNc2ccc3ncc(-c4cccc(OC(F)(F)F)c4)n3n2)CC1
# In short: as §1
# Chain of UniProt P33240 (P33240 whole entry, looked up): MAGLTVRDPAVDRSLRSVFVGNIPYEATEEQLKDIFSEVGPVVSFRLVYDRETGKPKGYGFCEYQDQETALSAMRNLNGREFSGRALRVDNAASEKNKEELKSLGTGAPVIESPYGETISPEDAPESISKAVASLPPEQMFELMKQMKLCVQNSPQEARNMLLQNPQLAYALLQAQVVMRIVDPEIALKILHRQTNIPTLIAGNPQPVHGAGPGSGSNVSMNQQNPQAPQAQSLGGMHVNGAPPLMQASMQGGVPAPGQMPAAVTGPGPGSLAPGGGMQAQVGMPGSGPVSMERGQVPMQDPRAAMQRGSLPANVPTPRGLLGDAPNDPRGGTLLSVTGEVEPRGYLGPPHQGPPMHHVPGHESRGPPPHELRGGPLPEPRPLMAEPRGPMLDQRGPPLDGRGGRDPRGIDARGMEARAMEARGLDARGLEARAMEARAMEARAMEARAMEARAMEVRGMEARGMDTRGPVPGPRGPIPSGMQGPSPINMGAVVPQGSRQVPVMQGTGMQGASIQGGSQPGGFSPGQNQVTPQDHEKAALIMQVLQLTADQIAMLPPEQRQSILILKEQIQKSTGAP
# Chain of UniProt Q5T5Y3 (Q5T5Y3 whole entry, looked up): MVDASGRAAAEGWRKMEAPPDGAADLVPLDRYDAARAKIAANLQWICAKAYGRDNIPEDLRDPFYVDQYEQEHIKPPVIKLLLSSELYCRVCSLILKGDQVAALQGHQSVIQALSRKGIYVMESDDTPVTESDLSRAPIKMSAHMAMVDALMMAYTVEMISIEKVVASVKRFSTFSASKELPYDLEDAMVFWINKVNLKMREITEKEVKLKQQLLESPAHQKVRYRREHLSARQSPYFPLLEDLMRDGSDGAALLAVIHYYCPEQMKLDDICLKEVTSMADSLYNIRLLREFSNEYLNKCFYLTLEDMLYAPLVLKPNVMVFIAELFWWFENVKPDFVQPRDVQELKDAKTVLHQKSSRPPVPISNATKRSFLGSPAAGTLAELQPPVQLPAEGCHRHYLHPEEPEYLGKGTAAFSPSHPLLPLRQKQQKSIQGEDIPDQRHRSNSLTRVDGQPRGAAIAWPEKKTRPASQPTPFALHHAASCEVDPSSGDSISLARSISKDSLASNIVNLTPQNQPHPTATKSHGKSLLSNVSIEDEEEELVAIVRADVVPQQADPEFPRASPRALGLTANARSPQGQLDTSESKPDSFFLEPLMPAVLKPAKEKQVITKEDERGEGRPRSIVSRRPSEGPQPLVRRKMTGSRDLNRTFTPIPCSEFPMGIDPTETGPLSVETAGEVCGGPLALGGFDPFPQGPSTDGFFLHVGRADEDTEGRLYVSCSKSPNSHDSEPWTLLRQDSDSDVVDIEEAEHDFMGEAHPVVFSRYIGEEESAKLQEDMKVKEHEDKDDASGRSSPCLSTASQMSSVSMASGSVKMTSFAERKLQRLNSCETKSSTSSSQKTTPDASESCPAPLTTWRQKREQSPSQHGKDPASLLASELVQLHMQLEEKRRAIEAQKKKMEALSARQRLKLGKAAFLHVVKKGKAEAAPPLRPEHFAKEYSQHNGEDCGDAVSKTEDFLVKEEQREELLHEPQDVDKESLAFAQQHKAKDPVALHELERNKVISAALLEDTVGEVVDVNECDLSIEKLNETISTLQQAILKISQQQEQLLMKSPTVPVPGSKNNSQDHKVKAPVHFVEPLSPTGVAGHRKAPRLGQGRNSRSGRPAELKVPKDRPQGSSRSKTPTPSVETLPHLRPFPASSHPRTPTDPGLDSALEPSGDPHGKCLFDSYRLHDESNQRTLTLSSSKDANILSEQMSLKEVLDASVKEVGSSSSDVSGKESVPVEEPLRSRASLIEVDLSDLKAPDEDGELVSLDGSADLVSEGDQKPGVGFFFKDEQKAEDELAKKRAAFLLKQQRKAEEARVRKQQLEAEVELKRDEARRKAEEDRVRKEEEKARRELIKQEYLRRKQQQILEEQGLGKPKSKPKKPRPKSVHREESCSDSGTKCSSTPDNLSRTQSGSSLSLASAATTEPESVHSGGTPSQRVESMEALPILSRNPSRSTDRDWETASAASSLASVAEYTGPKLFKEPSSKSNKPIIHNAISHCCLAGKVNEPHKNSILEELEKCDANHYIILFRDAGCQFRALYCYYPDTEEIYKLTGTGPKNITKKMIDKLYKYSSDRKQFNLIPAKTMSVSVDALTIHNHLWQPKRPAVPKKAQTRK
# Chain of UniProt P61024 (P61024 whole entry, looked up): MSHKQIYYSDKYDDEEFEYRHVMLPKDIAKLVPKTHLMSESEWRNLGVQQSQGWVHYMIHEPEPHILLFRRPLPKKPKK
# Chain of UniProt Q12996 (Q12996 whole entry, looked up): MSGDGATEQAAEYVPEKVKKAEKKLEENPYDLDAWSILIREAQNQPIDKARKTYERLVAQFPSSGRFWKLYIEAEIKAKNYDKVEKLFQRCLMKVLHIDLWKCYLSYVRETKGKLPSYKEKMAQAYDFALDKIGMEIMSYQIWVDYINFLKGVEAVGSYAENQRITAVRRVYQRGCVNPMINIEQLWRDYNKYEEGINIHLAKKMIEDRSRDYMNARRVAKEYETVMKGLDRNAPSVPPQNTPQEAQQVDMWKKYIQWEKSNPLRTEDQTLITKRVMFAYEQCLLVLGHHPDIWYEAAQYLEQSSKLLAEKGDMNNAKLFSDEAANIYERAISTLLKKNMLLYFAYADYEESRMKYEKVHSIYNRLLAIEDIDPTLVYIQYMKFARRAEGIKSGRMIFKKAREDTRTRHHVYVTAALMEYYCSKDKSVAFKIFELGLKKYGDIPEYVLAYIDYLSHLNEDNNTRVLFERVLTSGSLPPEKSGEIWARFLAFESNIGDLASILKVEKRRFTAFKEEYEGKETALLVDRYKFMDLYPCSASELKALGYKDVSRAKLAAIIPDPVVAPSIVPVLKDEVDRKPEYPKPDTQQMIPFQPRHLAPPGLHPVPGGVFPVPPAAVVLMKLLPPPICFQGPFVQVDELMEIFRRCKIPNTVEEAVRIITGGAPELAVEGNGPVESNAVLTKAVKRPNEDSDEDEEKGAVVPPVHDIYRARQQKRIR
# Chain of UniProt Q5VT25 (Q5VT25 whole entry, looked up): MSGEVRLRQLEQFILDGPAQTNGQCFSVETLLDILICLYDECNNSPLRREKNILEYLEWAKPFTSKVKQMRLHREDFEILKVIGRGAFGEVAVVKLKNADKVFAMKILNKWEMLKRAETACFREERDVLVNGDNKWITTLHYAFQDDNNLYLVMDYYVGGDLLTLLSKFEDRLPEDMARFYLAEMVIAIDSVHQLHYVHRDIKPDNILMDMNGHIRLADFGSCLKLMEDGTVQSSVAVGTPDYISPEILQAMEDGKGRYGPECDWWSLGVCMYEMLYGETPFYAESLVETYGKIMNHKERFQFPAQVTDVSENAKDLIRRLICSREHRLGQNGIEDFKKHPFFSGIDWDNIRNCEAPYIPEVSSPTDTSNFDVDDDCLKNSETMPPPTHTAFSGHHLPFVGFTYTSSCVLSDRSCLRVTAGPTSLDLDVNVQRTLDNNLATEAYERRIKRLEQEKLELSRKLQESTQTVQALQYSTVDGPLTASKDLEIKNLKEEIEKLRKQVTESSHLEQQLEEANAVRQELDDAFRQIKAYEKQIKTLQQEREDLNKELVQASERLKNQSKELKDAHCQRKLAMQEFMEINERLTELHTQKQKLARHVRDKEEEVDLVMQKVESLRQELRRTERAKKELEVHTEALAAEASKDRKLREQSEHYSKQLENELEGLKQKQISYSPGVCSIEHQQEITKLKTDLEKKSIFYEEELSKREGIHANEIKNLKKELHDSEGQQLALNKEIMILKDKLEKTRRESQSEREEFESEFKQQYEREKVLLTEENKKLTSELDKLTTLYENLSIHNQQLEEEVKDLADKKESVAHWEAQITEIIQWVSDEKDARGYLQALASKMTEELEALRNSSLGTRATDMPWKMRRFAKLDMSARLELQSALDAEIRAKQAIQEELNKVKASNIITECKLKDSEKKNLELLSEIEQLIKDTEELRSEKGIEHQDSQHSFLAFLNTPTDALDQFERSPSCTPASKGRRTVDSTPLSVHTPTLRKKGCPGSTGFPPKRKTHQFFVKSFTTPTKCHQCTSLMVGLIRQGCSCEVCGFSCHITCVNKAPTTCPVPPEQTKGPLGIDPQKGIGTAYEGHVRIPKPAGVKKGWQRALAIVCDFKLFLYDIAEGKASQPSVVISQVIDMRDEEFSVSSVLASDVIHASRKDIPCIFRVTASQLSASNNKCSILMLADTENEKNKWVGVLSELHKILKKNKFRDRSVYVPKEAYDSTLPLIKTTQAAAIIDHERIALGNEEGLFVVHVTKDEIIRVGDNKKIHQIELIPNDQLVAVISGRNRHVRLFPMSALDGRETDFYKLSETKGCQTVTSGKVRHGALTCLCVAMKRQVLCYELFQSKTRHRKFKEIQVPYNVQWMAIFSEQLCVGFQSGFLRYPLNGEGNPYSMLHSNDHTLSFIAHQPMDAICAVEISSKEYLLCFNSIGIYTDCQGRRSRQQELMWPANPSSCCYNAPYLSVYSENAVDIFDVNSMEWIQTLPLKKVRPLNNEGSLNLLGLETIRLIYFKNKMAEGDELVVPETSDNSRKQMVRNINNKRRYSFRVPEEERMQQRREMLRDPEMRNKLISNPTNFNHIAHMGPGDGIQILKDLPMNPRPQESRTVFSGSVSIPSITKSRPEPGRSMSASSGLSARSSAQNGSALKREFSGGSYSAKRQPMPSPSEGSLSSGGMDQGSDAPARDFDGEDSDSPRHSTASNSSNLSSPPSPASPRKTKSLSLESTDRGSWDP
# Chain of UniProt Q86X83 (Q86X83 whole entry, looked up): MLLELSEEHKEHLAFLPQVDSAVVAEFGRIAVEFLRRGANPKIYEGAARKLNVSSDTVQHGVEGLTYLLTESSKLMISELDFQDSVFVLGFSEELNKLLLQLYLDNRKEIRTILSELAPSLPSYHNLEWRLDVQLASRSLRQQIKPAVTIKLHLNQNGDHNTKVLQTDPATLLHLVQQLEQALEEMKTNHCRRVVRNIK
# Chain of UniProt Q9NRR8 (Q9NRR8 whole entry, looked up): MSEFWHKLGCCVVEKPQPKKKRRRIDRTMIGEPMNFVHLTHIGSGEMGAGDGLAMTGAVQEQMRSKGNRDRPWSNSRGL
# Chain of UniProt P15954 (P15954 whole entry, looked up): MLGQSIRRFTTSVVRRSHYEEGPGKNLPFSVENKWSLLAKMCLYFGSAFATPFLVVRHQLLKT
Target,log2 fold change [1],log2 fold change [2],log2 fold change [3],log2 fold change [4],log2 fold change (Nexturastat A),log2 fold change (vemurafenib),log2 fold change [5],log2 fold change [6],log2 fold change (givinostat),log2 fold change (barasertib),log2 fold change [7],log2 fold change (volasertib),log2 fold change [8],log2 fold change (epoxomicin),log2 fold change [9],log2 fold change [10],log2 fold change [11],log2 fold change (rosiglitazone),log2 fold change [12],log2 fold change [13]
CSTF3 (UniProt Q12996),-0.038,0.014,-0.005,0.006,-0.072,-0.005,-0.008,-0.029,-0.05,0.007,0.061,0.091,-0.028,-0.029,0,-0.038,-0.002,0.003,-0.048,0.13
CDK5RAP1 (UniProt Q96SZ6),0.014,-0.04,0.002,0.05,-0.065,-0.007,-0.035,0.066,-0.166,-0.005,-0.119,-0.064,0.071,0.033,0.001,-0.086,-0.006,0.036,-0.074,-0.254 (active)
COASY isoform 2 (UniProt Q13057),-0.002,-0.058,0.057,0.029,0.021,0.054,0.209,-0.007,-0.04,0.029,-0.068,-0.266 (active),0.027,-0.013,0.061,-0.052,0.038,0.017,-0.08,-0.132
CNTN4 (UniProt Q8IWV2),-0.053,0,0.035,-0.244,0.342,-0.038,0.058,0.364,0.278,0.055,-0.016,-0.14,-0.084,0.149,-0.208,-0.157,0,-0.021,-0.077,-0.102
CALCOCO2 isoform 4 (UniProt Q13137),-0.005,-0.008,0.006,0.012,0.019,0.012,-0.037,-0.052,0,0.022,-0.634 (active),-0.471 (active),-0.024,0.035,0.089,0.059,0.01,0,0.055,-0.149
COPS8 (UniProt Q99627),0.031,-0.04,0,-0.09,0.126,-0.003,-0.031,-0.056,0.049,0.009,-0.018,0.043,0.032,-0.047,0.008,0.013,0.033,0.041,0.011,0.113
COA6 isoform 2 (UniProt Q5JTJ3),-0.054,-0.012,0.767 (active),0.036,0.007,-0.041,-0.009,-0.089,-0.02,-0.042,0.045,0.04,-0.004,0.079,-0.069,0.045,-0.023,-0.055,-0.16,0.022
CRKL (UniProt P46109),-1.25 (active),-0.029,0.014,0.019,-0.003,-0.018,-0.009,-0.024,0.009,0.01,-0.012,-0.039,0.007,0,0.008,0,0.012,0.017,0,-0.016
COX20 isoform 2 (UniProt Q5RI15),0.035,-0.041,0.102,0.036,-0.038,-0.036,-0.041,0.069,-0.04,-0.03,-0.019,0.077,-0.01,0,0.004,0.294 (active),-0.038,0.005,0.002,0.081
COX7C (UniProt P15954),-0.057,-0.187,-0.01,0.088,0.027,-0.018,-0.085,0.143,-0.271,0.061,0.035,-0.163,-0.114,0.203,-0.01,0.095,-0.058,-0.025,-0.026,-0.052
COCH (UniProt O43405),0.072,0.053,0.059,0.005,0.046,-0.067,-0.05,0.076,-0.049,0,0.117,-0.08,-0.065,-0.153,0.054,0.075,-0.127,-0.056,0.007,0.076
CRTC2 (UniProt Q53ET0),0.055,0.055,-0.051,0.017,-0.03,0.039,0.031,0.103,0.181,0.062,0.014,0.016,0.061,0.098,-0.023,–,-0.009,-0.043,–,–
CDC42SE1 (UniProt Q9NRR8),0.132,0.059,0.016,-0.09,-0.115,-0.007,0.051,-0.705,-0.236,0.071,-0.995 (active),-2.6 (active),-0.127,0.031,0.029,–,0.05,-0.017,-0.074,–
CDC42BPB (UniProt Q9Y5S2),-0.073,-0.07,-0.034,-0.072,0.052,-0.046,-0.034,0.079,-0.096,-0.087,0.171,0.051,-0.105,-0.065,0.008,0.062,0.046,0.049,0.048,-0.195
CSE1L (UniProt P55060),0.021,-0.006,0.068,0.083,-0.068,0.029,0.063,0.009,0.004,0.042,-0.209 (active),-0.403 (active),0.047,0.03,0.002,-0.068,0.008,0.047,-0.095,-0.181
CDK9 isoform 2 (UniProt P50750),0.053,-0.067,-0.001,-0.084,0.155,-0.052,0.024,0.036,0.014,0.002,-0.01,0.078,0.064,-0.06,0.016,-0.092,-0.042,-0.019,0.178,0.205
COMMD2 (UniProt Q86X83),-0.014,-0.051,0.007,0.035,0.022,0.023,0.159,0.019,0.11,0.053,-0.004,-0.264,0.07,-0.088,-0.022,-0.005,-0.108,0.134,0,-0.209
CSTF2 (UniProt P33240),-0.081,0,0.002,-0.05,0.026,0.016,-0.053,0.004,-0.014,-0.042,0.06,0.233 (active),-0.024,-0.077,0.011,0.041,-0.048,0.01,-0.085,-0.004
CDC42BPA isoform 6 (UniProt Q5VT25),0.151,-0.079,0.01,-0.015,0.123,0.004,0.141,-0.013,0.051,0.04,-0.021,-0.86 (active),0.053,0.001,0.002,0,0.042,0.026,0.078,-0.359
CNDP2 (UniProt Q96KP4),0.021,-0.013,0.04,0.043,-0.131,0.016,0.003,-0.052,-0.087,-0.004,-0.037,0.014,-0.003,-0.012,0.014,-0.1,-0.002,0.016,-0.103,-0.149
C19orf53 (UniProt Q9UNZ5),0.056,0.016,-0.065,-0.196,0.184,-0.189,-0.044,0.146,0.021,-0.096,0.205,0.412,0.045,-0.264,0.104,0.239,-0.189,-0.182,0.34,0.2
CDK4 (UniProt P11802),-0.077,-0.003,0.015,-0.005,0.166,-0.161,-0.128,-0.025,-0.009,-0.023,0.16,0.071,0.117,0.16,-0.018,–,-0.085,0,0.146,–
CKS1B (UniProt P61024),-0.043,-0.094,-0.121,0.036,-0.005,0.056,-0.17,-0.38,-0.034,0.029,-0.028,0.068,0.094,0.014,0.025,0.041,-0.024,-0.002,0.022,-0.006
CAMSAP1 isoform 3 (UniProt Q5T5Y3),0.03,-0.009,-0.02,-0.101,0.168,-0.274,0.042,-0.19,0.151,0.077,-0.044,-0.576 (active),0.184,0.068,0.033,-0.003,-0.232,-0.011,0.03,-0.254
